High-throughput results deposited in PubChem by Johns Hopkins Ion Channel Center.
KCNQ2 block: blocks the rat KCNQ2 potassium channel | CHO-K1 KCNQ2, FluxOR thallium flux, 20 min; active compounds read low | B-score at 10 µM | 310,000 tested, 1.1% active | AID 2156;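 active means fluorescence ratio B-score at most minus 3 library SDs, with starting brightness B-score within 2 library SDs, cut at about -5.5 in these data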
KCNQ2 enhance: enhances the rat KCNQ2 potassium channel; CHO-K1 KCNQ2, FluxOR thallium flux fluorescence; active compounds read high; B-score at 10 µM; 310,000 tested, 0.54% active;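 active means fluorescence ratio B-score at least 3 SD of library B-scores, with initial fluorescence B-score within 3 of them, cut at about 5.3 in these data; same plate scores as AID 2156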;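 further: B-score of peak minus minimum over baseline fluorescence ratio after K+ and Tl+ stimulus; positive B-score means potentiation of KCNQ2 with more thallium influx and brighter signal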
Kir21 confirm: confirmation of mouse Kir2.1 potassium channel inhibitors; shares compounds with KCNQ2 enhance; Kir2.1-expressing cells, FluxOR thallium flux fluorescence; active compounds read low; Tl flux remaining, % of negative control (active compounds read low), % at 10 µM; 2,300 tested, 41% active;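 active means Primary-screen hit whose thallium flux fell at least 3 control SD below untreated wells in both duplicates, with normal baseline fluorescence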
HEK293 Tl flux: counter-screen for Kir2.1 inhibitors: effect in parental HEK293 cells. shares compounds with KCNQ2 enhance. FluxOR thallium flux fluorescence; 0% = unstimulated blank wells. FluxOR signal as % of negative control (100 = no effect), % at 10 µM. 2,300 tested, 19% active. AID 2105;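 active means dye signal at least 3 control SD above or below untreated wells in both duplicates, raw fluorescence within 3, either direction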;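 further: percent is based on the flux ratio of peak minus minimum fluorescence over baseline F0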
CHO-K1 ctr: counter-screen for KCNQ2 potentiators: effect in parental CHO-K1 cells; shares compounds with KCNQ2 enhance; FluxOR thallium flux fluorescence; zero = vehicle mean+3SD, 100% = vehicle-minus-blank window; activity increase over 3SD of controls, % at 10 µM; 1,200 tested, 43% active; AID 2282;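 active means signal rise of at least 3 SD above the untreated control mean, in both duplicate wells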;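 further: counter screen of KCNQ2 potentiator hits so any rise reflects channel-independent effects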
KCNQ1 pot spec: human KCNQ1 counter-target activity of KCNQ2 potentiators; shares compounds with KCNQ2 enhance; CHO KCNQ1 stable, FluxOR thallium flux fluorescence; beyond 3SD, as % of vehicle-control signal; activation over 3SD threshold, % at 10 µM; 1,200 tested, 28% active; AID 2283;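 active means fluorescence ratio rise of at least 3 SD of vehicle wells above their mean, in both replicate wells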
KCNQ2 pot conf: confirmation of rat KCNQ2 potassium channel potentiators | AID 2287 | CHO-KCNQ2 cells, FluxOR thallium flux fluorescence | 1,200 tested, 68% active | shares compounds with KCNQ2 enhance | potentiation, less the hit threshold, % at 10 µM;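 active means fluorescence ratio rising 3 SD or more over the vehicle control mean in both replicates, plus primary screen hit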;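 further: peak minus minimum thallium fluorescence divided by baseline after K/Tl stimulus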
Kir21 spec: selectivity of KCNQ2 potentiators: effect on mouse Kir2.1 | shares compounds with KCNQ2 enhance | HEK293 Kir2.1, FluxOR thallium flux fluorescence | activity over 3SD threshold, % at 10 µM | 1,200 tested, 2% active;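 active means fluorescence ratio rise of at least 3 SD above the vehicle-control mean, seen in both replicates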
KCNQ2 W236L pot: rat KCNQ2 W236L mutant potentiation by KCNQ2 potentiators; shares compounds with KCNQ2 enhance; CHO KCNQ2-W236L, automated patch clamp current; current increase over 3SD of negative controls (%), active compounds read high, % at 25 µM; 940 tested, 10% active;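 active means current increase at least 3 SD of the untreated controls above them in both duplicate recordings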
Target sequence (O88943 whole entry W236L, looked up): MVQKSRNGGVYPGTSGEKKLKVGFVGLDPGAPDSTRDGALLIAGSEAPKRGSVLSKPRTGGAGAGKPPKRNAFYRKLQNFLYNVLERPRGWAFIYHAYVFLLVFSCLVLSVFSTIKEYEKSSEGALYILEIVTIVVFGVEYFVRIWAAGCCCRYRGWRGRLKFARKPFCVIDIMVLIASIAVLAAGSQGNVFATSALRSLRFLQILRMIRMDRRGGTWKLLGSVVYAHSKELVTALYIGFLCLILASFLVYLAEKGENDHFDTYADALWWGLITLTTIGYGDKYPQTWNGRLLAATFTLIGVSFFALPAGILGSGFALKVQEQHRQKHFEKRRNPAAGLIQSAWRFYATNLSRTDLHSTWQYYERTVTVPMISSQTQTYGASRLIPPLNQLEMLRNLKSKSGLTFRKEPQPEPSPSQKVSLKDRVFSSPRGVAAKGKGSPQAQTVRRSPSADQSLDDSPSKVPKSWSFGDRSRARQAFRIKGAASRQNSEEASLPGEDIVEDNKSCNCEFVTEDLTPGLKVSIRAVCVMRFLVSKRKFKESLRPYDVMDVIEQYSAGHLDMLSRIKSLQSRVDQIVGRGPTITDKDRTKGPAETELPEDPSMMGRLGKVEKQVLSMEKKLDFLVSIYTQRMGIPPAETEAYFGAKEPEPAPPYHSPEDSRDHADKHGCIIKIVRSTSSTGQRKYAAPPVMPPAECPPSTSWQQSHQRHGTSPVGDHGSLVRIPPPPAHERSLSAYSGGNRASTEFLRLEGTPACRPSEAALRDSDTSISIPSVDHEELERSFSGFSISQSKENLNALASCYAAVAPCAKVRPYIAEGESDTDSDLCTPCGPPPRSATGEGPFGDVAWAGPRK
Large screens that a line does not name were inactive (follow-up assays come after a bar, where shown). Rows were chosen to be rich in hits. Some 1.6% of all compounds tested hit in one or more screens of this group.

O=C(NC1(O)C(=O)c2ccccc2C1=O)c1ccc(C(F)(F)F)cc1	none (no result: KCNQ2 enhance)
CNCC[C@H](Oc1cccc2ccccc12)c1cccs1	none (no result: KCNQ2 enhance) | Kir21 confirm inactive | HEK293 Tl flux inactive
Brc1cccc(CN2CCCCCC2)c1	none
O=C(CCN1CCCCC1=O)NC1CCCc2c1cnn2-c1ccccc1F (stereo unspecified)	none
COc1ccc2ccccc2c1CNC(C)c1ccccc1 (stereo unspecified)	none
COC(=O)c1ccc(=O)n(Cc2ccc3c(c2)OCO3)c1	none (no result: KCNQ2 enhance)
CCCCNC(=S)Nc1cc([N+](=O)[O-])ccc1C	none
Fc1ccc(-c2cc(C(F)(F)F)nc(-n3cncn3)n2)cc1	KCNQ2 enhance 6.2 | Kir21 confirm inactive | HEK293 Tl flux inactive | CHO-K1 ctr inactive | KCNQ1 pot spec inactive | KCNQ2 pot conf 19 | Kir21 spec inactive | KCNQ2 W236L pot inactive
CCCCCCCOC(=O)C[N+](C)(C)CCOC1CC2CCC1(C)C2(C)C (stereo unspecified)	none (no result: KCNQ2 enhance) | Kir21 confirm 16% | HEK293 Tl flux inactive
NC(=O)c1ccccc1NC(=O)CC12CC3CC(CC(Br)(C3)C1)C2	none
Cn1c(=O)c2c(SCC(=O)N3CCCC3)nc(-c3ccccc3)nc2n(C)c1=O	none
COc1ccc(NC(=O)CCC2CCCCC2)cc1S(=O)(=O)N1CCCCC1	none
COc1ccccc1CNC(=O)C1CCCN(S(=O)(=O)c2ccc3c(c2)C(C)(C)C(=O)N3C)C1 (stereo unspecified)	none (no result: KCNQ2 enhance)
CCCN1C(=O)/C(=C/c2ccc(C)s2)NC1=S	KCNQ2 enhance 15 | Kir21 confirm inactive | HEK293 Tl flux 216% | CHO-K1 ctr inactive | KCNQ1 pot spec inactive | KCNQ2 pot conf 66 | Kir21 spec inactive | KCNQ2 W236L pot inactive
CCOC(=O)CC(NC(=O)c1ccc(C)cc1)c1ccc(OC)cc1 (stereo unspecified)	none (no result: KCNQ2 enhance)
COc1ccc(-c2noc(-c3cccnc3)n2)cc1OC	none (no result: KCNQ2 enhance)
CCn1nc(C(=O)OCc2c(C)noc2C)c2ccccc2c1=O	KCNQ2 enhance 8.4 | Kir21 confirm inactive | HEK293 Tl flux inactive | CHO-K1 ctr 77 | KCNQ1 pot spec inactive | KCNQ2 pot conf inactive | Kir21 spec inactive
Cc1ccc(NC(=O)C(Cc2ccccc2)n2cccc2)cc1 (stereo unspecified)	none (no result: KCNQ2 enhance)
CN(C)S(=O)(=O)Nc1cccc(NC(=O)CC23CC4CC(CC(C4)C2)C3)c1	KCNQ2 enhance 7.8 | Kir21 confirm inactive | HEK293 Tl flux inactive | CHO-K1 ctr 7.1 | KCNQ1 pot spec 6.3 | KCNQ2 pot conf inactive | Kir21 spec inactive | KCNQ2 W236L pot inactive
CN(C)CCOCCOc1ccc(Cl)cc1C(C)(C)C	none (no result: KCNQ2 enhance) | Kir21 confirm 34% | HEK293 Tl flux inactive
COc1c(O)ccc(C2NC(=O)NC(C)=C2C(=O)Nc2ccccc2C)c1[N+](=O)[O-] (stereo unspecified)	none
CN1c2ccccc2C(C)(C)C12CC(CCl)=NO2 (stereo unspecified)	none
Cc1cc(Cl)cc(C)c1OCCOCCNCc1ccccc1	none (no result: KCNQ2 enhance) | Kir21 confirm 14% | HEK293 Tl flux inactive
CCN(c1ccccc1)S(=O)(=O)c1nnc(NC(=O)c2ccccc2OC)s1	none (no result: KCNQ2 enhance)
CCOC(=O)c1sc2ncnc(NCc3ccco3)c2c1C	KCNQ2 enhance 14 | Kir21 confirm inactive | HEK293 Tl flux 238% | CHO-K1 ctr 23 | KCNQ1 pot spec inactive | KCNQ2 pot conf 47 | Kir21 spec inactive | KCNQ2 W236L pot inactive
C=CCNC(=S)N1CCC(C(=O)c2ccc(Cl)cc2)CC1	none
Cc1ccc(-n2c(C)n[nH]c2=S)cc1C	none (no result: KCNQ2 enhance)
Cc1ccc(C(C)NC(=O)C2CCCC2)cc1C (stereo unspecified)	KCNQ2 enhance 17 | Kir21 confirm inactive | HEK293 Tl flux inactive | CHO-K1 ctr inactive | KCNQ1 pot spec inactive | KCNQ2 pot conf 55 | Kir21 spec inactive | KCNQ2 W236L pot inactive
CCCCN(CCCNC(=O)CN1C(=O)COc2ccc(S(=O)(=O)N3CCC(C)CC3)cc21)Cc1ccccc1	none | Kir21 confirm 66% | HEK293 Tl flux inactive
CC(=O)C1=C(O)C(=O)N(c2ccc(Br)cc2)C1c1ccccc1[N+](=O)[O-] (stereo unspecified)	none (no result: KCNQ2 enhance)
CCCCN(CCCC)C(=S)N/N=C/c1c(C)[nH]n(-c2ccccc2)c1=O	KCNQ2 enhance 6.7 | Kir21 confirm inactive | HEK293 Tl flux inactive | CHO-K1 ctr 0.0 | KCNQ1 pot spec inactive | KCNQ2 pot conf inactive | Kir21 spec inactive
O=C1ON=C(c2ccc(Cl)cc2)/C1=C/c1ccc(O)cc1	KCNQ2 block -7.4 | Kir21 confirm 58% | HEK293 Tl flux inactive
Cc1ccc(C)c(Cn2c3ccccc3c3cnn(CC(=O)NCCCN4CCCCC4)c(=O)c32)c1	none | Kir21 confirm 60% | HEK293 Tl flux inactive
Cc1nc2ccccc2c(=O)n1NC(=O)c1cccc([N+](=O)[O-])c1	none
Cc1cc(C)c2nc(NC(=O)[C@@H](NC(=O)c3cccc(S(=O)(=O)N4CCOCC4)c3)C(C)C)sc2c1	none (no result: KCNQ2 enhance)
CCC(C)[C@H](NC(=O)C1CC(=O)N(c2ccc(OC)cc2)C1)C(=O)NC1CCCC1 (stereo partly specified)	none
Cc1cc(C)c(C)c(OCCNCc2ccccc2)c1	none (no result: KCNQ2 enhance)
O=C(CCNC(=O)C1CCN(S(=O)(=O)c2ccc(F)cc2)CC1)NCc1ccc(Cl)cc1	none (no result: KCNQ2 enhance)
COc1cccc(C(=O)N2CCC(N3CC(C)OC(C)C3)CC2)c1 (stereo unspecified)	none (no result: KCNQ2 enhance)
CCCn1nc([N+](=O)[O-])c(C(C#N)c2nc3ccccc3o2)c(Cl)c1=O (stereo unspecified)	none (no result: KCNQ2 enhance)
NS(=O)(=O)c1ccc(CNC(=O)/C=C/c2cccc([N+](=O)[O-])c2)cc1	none
Cc1ccccc1C(=O)Nc1nc2n(n1)C(c1ccccc1)CC(=O)N2 (stereo unspecified)	none
CCOC(=O)c1sc(NC(=O)c2cc3n(n2)C(C(F)(F)F)CC(c2ccccc2)N3)c(C(=O)OCC)c1C (stereo unspecified)	none
Cc1ccc(NC(=O)CC(N)=S)cc1	none (no result: KCNQ2 enhance)
FC(F)(F)c1cnc(Oc2ccccc2-c2nnco2)c(Cl)c1	KCNQ2 enhance 7.4 | Kir21 confirm inactive | HEK293 Tl flux inactive | CHO-K1 ctr inactive | KCNQ1 pot spec inactive | KCNQ2 pot conf 53 | Kir21 spec inactive | KCNQ2 W236L pot inactive
